The values that follow come from PMC7826789 (International Journal of Molecular Sciences, 2021).

The test system of the first test is FLT1.
On to `O=C(Nc1ccccc1)Nc1cccc(Oc2ccc3nccn3n2)c1` [TPKI-39], for which the Kinases covered result is “FLT1”.

As for `CCn1cc(-c2ccnc3[nH]c(-c4cccc(CN(C)C)c4)cc23)c(-c2ccc(NC(=O)N(C)C)cc2)n1` [GSK1070916], the Kinases covered entry is on record as “FLT1”.

With `CCS(=O)(=O)c1ccc(OC)c(Nc2ncc(-c3cccc(F)c3)o2)c1` [GW621970X], the Kinases covered result is on record as “FLT1”.

`CCS(=O)(=O)c1ccc(OC)c(Nc2ncc(-c3cccc(OC)c3)o2)c1` [GW580509X]: the Kinases covered entry is on record as “FLT1”.

In a further test the test system is GAK.
With `CCCc1cc(N2CCCN(C)CC2)nc2sc3c(N)ncnc3c12` [BI00604564], the Kinases covered result is “GAK”.

With `C#Cc1cccc(Nc2ncnc3cc(OC)c(OC4CCN(C)CC4)cc23)c1` [BI00007366], the Kinases covered result is reported as “GAK”.

For the molecule `COc1cc2ncnc(Nc3ccc(F)c(Cl)c3)c2cc1O[C@H]1CC[C@H](N)CC1` [BIBW3133BS], the Kinases covered result is recorded as “GAK”.

As to `O=C(O)/C=C/C(=O)O.OCCCNc1nccc(-c2c(-c3ccc(F)cc3)nn3cc(C(F)(F)F)ccc23)n1` [GW569293E], the Kinases covered result was “GAK”.

Consider `COc1cc(Nc2ccnc3ccc(Br)cc23)cc(OC)c1OC` [CA93.0], for which the Kinases covered result is “GAK”.
